According to ChEMBL document CHEMBL3988442, “University of Dundee, Small-Polar-MMV Screening Library” (2021):
Hit rate of the full screen: of about 68,000 compounds, about 25 (0.04%) showed an effect of 50% or more. For the sample, strong results were picked, then their nearest neighbours and some compounds at random.

Biological target: T1, Methionyl-tRNA synthetase, putative (Leishmania donovani (strain BPK282A1)) (UniProt E9BF75)
T1 sequence (whole entry): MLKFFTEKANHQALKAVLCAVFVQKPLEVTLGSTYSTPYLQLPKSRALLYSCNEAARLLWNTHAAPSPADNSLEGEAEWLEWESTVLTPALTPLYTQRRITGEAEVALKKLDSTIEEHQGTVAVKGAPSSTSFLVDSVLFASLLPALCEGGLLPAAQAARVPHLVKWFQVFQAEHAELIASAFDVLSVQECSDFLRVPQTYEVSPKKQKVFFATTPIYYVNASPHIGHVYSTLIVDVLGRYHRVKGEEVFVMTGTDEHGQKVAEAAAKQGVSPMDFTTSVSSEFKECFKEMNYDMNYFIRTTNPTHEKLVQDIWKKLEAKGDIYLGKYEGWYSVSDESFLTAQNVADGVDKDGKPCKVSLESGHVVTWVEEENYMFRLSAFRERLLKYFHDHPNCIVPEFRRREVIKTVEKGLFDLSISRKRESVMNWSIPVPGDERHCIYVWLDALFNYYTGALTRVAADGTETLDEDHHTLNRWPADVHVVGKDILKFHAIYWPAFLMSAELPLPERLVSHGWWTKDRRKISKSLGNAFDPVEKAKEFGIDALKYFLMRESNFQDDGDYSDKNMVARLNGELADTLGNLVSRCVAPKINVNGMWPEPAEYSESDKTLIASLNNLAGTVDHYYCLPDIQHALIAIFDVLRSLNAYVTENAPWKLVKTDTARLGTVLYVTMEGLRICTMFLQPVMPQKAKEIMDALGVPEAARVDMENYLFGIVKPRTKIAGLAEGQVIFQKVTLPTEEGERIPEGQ
Test: Leishmania donovani Methionine tRNA synthetase (LdMetRS):v6. Primary screen assay
Assay type: functional
Design: conc 80 nM, time 150 minutes

Row | SMILES | inhibition
1 | Cc1nc(CN2C[C@@H]3CN(C(=O)c4ccnnc4)C[C@@H]3C2=O)cs1 | 13.1%
2 | CNC(=O)CC1COCCN1C(=O)C1(c2ccc(Cl)cc2)CCC1 (configuration not stated) | 7.45%
3 | O=C(CCNC(=O)c1ccccc1F)NCCNc1cccnc1 | 120%
4 | O=C1NC(c2ccccc2)=N[C@@]12CC[C@@H]1CN(S(=O)(=O)C3CC3)C[C@@H]12 | 6.19%
5 | COCC(=O)N1C[C@@H]2CCCO[C@@H]2[C@H](N(C)Cc2ccco2)C1 | -6.25%
6 | NC(=O)c1ccc(OCC(=O)N2CCCC2c2ccc[nH]2)cc1 (configuration not stated) | 15.5%
7 | O=C(O)CC1COCCN1C(=O)C1(c2ccc(Cl)cc2)CCC1 (configuration not stated) | 52.2%
8 | Cc1occc1C(=O)N1C[C@@H]2OCCN(c3ncccn3)[C@@H]2C1 | 9.59%
9 | CC(C)NC(=O)[C@H]1C[C@@H]2[C@@H](C1)OCCN2Cc1ccsc1 | 10.1%
10 | CC(=O)N1CCN(c2ccc3ccc(C(=O)NC4CCCC4)cn23)CC1 | 52.9%
11 | O=C(C[C@@H]1COC[C@H]2CN(Cc3ccc(F)cc3)C[C@@H]12)N1CCCCO1 | 12.9%
12 | CS(=O)(=O)N1C[C@@H]2COC[C@]2(C(=O)NCCc2cccs2)C1 | 3.36%
13 | Cn1ccnc1CN1C[C@H]2CN(S(C)(=O)=O)CCN2C1=O | 12%
14 | O=C(c1ccco1)N1C[C@@H]2CN(c3ccccn3)C[C@@H]2C1 | 6.11%
15 | CN(C)CCN1CC[C@H]2[C@@H]1CCN2Cc1ccc2c(c1)OCO2 | 5.56%
16 | CNS(=O)(=O)c1ccc(CNC(=O)C2CCCO2)cc1 (configuration not stated) | -0.269%
17 | COC(=O)CCNC(=O)c1cccc(C(=O)N(C)c2ccccc2)c1 | 31.7%
18 | CCCN1C[C@H]2CC[C@@H]1CN(c1nnc(C(C)C)s1)C2 | 9.31%
19 | CS(=O)(=O)NC[C@]12COC[C@H]1CN(CCc1ccccc1)C2 | 13.1%
20 | CC(C)CN1Cc2nc(N3CCC(O)CC3)ncc2C1=O | 7.08%
21 | COCc1cc(N2CCc3onc(-c4cccc(OC)c4)c3C2)ncn1 | 12.5%
22 | COCCNc1nc(-n2nc(C)cc2C)nc2sc3c(c12)CCCC3 | 9.06%
23 | O=C(c1ccsc1)N1C[C@H](N2CCOCC2)[C@@H]2OCCC[C@@H]21 | 13.9%
24 | CC(C)N1[C@H](CN2CCCC2)C[C@@H]2CN(Cc3cnn(C)c3)CC[C@@H]21 | 12.3%
25 | O=S(=O)(CCSc1nccn1C1CC1)c1ccccc1 | -9.32%
26 | O=C(N[C@@H]1CN(Cc2cccs2)[C@@H]2CCCO[C@@H]21)c1cscn1 | 11.8%

Row | SMILES | inhibition
27 | O=C(c1ccco1)N1C(CN2CCOCC2)[C@]2(O)CC[C@H]1CC2 (some centres not stated) | 15.1%
28 | O=C([C@@H]1COC[C@H]2CN(C3CCCCC3)C[C@H]21)N1CCOCC1 | 14.6%
29 | Cc1nc(CC(=O)N2c3ccccc3OCC2C)cs1 (configuration not stated) | 6.21%
30 | CCOCC(=O)N1CC[C@H]2OCC[C@@]2(COc2ncccc2F)C1 | 6.53%
31 | CCN1C(=O)[C@]2(CC[C@@H]3CN(S(=O)(=O)CC(C)C)C[C@@H]32)N=C1C | 16.2%
32 | COCC(=O)N1C[C@H]2CC[C@@]3(N=C(c4ccccc4)NC3=O)[C@H]2C1 | 8.15%
33 | Cc1occc1C(=O)N1CCO[C@H]2[C@H](Oc3cccnc3)CC[C@@H]21 | 3.85%
34 | O=C1NC[C@]2(CC[C@@H](C(=O)N3CCC(O)CC3)CC2)Oc2ccccc21 | 17.4%
35 | CCS(=O)(=O)N1C[C@H]2CCC[C@@]2(COc2ccccn2)C1 | 12.9%
36 | Cc1cnn(CCNCc2c(C)nn(CCO)c2C)c1 | 105%
37 | CCC1=N[C@@]2(CC[C@@H]3CN(C(=O)NC(C)C)C[C@@H]32)C(=O)N1C | 12.4%
38 | CCN1Cc2nc(OC)c(CNC(=O)C3CCS(=O)(=O)CC3)cc2C1=O | -0.86%
39 | CC1COc2ccccc2N1C(=O)c1cscn1 (configuration not stated) | 12.4%
40 | c1ccc(CN2CC[C@@H]3O[C@@H](COCC4CCOCC4)CC[C@@H]32)nc1 | 10.1%
41 | CCS(=O)(=O)NC[C@]12COC[C@H]1CN(Cc1ccsc1)C2 | 7.3%
42 | Cc1ccc(CN2CCC[C@]3(C(=O)O)CN(c4ncccn4)C[C@@H]3C2)o1 | 14.6%
43 | COCCN1C(=O)CC[C@]12CC[C@@H](NCc1nccs1)CC2 | 7.27%
44 | Cc1nc(COC[C@@H]2CC[C@H]3[C@H](CCN3S(C)(=O)=O)O2)cs1 | 15.2%
45 | CNc1ccnc(N2C[C@@H]3CC[C@H](C2)N(CCOC)C3=O)n1 | -4.82%
46 | O=C1C[C@H]2CC[C@@H](CN1)N2C(=O)CCc1ccc2c(c1)OCO2 | 17%
47 | N#Cc1cccc(CN2C[C@H](OCC3CCOCC3)[C@H]3COC[C@H]32)c1 | 14.8%
48 | Cc1nc(C)n(CC2CCCN2Cc2nc3ccccc3nc2C)n1 (configuration not stated) | 13.3%
49 | Cc1ccc(-c2ncc(CNc3cnccc3CO)s2)cc1 | 1.86%
50 | CCn1nc(C)c(CNCCn2cc(C)cn2)c1C | -6.21%
51 | CC(=O)N1[C@H](Cn2cncn2)C[C@@H]2CN(Cc3ccncc3)CC[C@@H]21 | 5.54%
52 | CC1CCN(c2ccc(C(=O)N3CCCC3c3nncn3C)cn2)CC1 (configuration not stated) | 4.75%
